This note sets out measurements from the supplement of paper PMC9262897, “Low-cost anti-mycobacterial drug discovery using engineered E. coli” (Nature Communications, 2022).

Each structure is given as a SMILES string. Where a name gives a salt, the structure may show the parent alone. ± gives the standard deviation of the averaged measurements.

The subject of the experiment is E. coli TESEC Alr+ wild-type control. The experiment can be described thus: growth (OD600 after 10 h); higher = more growth (less inhibition). Particulars: compound 0.1 mM; raw OD600 reference: median of DMSO wells 0.49, cell-free background 0.052. Here is the method:
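TESEC Mtb Alr E. coli (ΔaraC ΔtolC ΔentC Δalr ΔdadX, arabinose-inducible Mtb Alr) or the Alr+ wild-type control strain, grown in defined M9-fructose medium without D-alanine in 96-well plates with Prestwick library compounds at 0.1 mM and 1% DMSO. Low Alr induction is 0.1 µM arabinose and high induction is 10 mM arabinose.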
In the case of `Cc1nnc(NS(=O)(=O)c2ccc(N)cc2)s1` [Sulfamethizole], the growth is 0.462 ± 0.018.

`CC(Oc1c(Cl)cccc1Cl)C1=NCCN1` (stereo not given) [Lofexidine]: the growth amounted to 0.555 ± 0.044.

For `CO/N=C(\C(=O)N[C@@H]1C(=O)N2C(C(=O)O)=C(C[N+]3(C)CCCC3)CS[C@H]12)c1csc(N)n1` [Cefepime hydrochloride], the growth came out at 0.0488 ± 0.0038.

`CCOC(=O)[C@H](CCc1ccccc1)N[C@@H](C)C(=O)N1[C@H](C(=O)O)C[C@@H]2CCC[C@@H]21` [Ramipril] returned a growth of 0.586 ± 0.011.

As for `COc1ccc2cc([C@@H](C)C(=O)O)ccc2c1` [(R) -Naproxen sodium salt], the growth was determined as 0.448 ± 0.03.

For the compound `CN1CCc2cccc3c2[C@H]1Cc1ccc(O)c(O)c1-3` [R(-) Apomorphine hydrochloride hemihydrate], the growth stood at 0.467 ± 0.025.

The compound `C#CCN[C@@H]1CCc2ccccc21` [Rasagiline] yielded a growth of 0.547 ± 0.014.

As for `COCCOC(=O)C1=C(C)NC(C)=C(C(=O)OC(C)C)C1c1cccc([N+](=O)[O-])c1` (stereo not given) [Nimodipine], the growth amounted to 0.325 ± 0.004.

`N=C(N)NC(=N)NCCc1ccccc1` [Phenformin hydrochloride] returned a growth of 0.469 ± 0.053.

`COc1ncnc(NS(=O)(=O)c2ccc(N)cc2)c1OC` [Sulfadoxine] gave a growth of 0.594 ± 0.022.

As for `Nc1ccc(S(=O)(=O)NC(=O)c2ccccc2)cc1` [Sulfabenzamide], the growth turned out to be 0.43 ± 0.0081.

Compound `C[N+]1(C)CCC(=C(c2ccccc2)c2ccccc2)CC1` [Diphemanil methylsulfate] returned a growth of 0.4312 ± 0.0036.

On to `CCCN(CCC)CCc1cccc2c1CC(=O)N2` [Ropinirole HCl], for which the growth is 0.443 ± 0.028.

Compound `CC(=O)c1ccc2c(c1)N(CCCN(C)C)c1ccccc1S2` [Acetopromazine maleate salt] returned a growth of 0.47 ± 0.012.

Turning to `CCC(Cc1c(I)cc(I)c(N)c1I)C(=O)O` (stereo not given) [Iopanoic acid], the growth came out at 0.263 ± 0.0034.

Take `CCC(C)(CN(C)C)OC(=O)c1ccccc1` (stereo not given) [Amyleine hydrochloride]: the growth amounted to 0.586 ± 0.017.

As to `COC(=O)Nc1nc2cc(C(=O)c3ccccc3)ccc2[nH]1` [Mebendazole], the growth stood at 0.588 ± 0.031.

Take `Cc1cc2cc3c(C)cc(=O)oc3c(C)c2o1` [Trioxsalen]: the growth was determined as 0.438 ± 0.0099.

In turn, `CC(C)(O/N=C(\C(=O)N[C@@H]1C(=O)N2C(C(=O)[O-])=C(C[n+]3ccccc3)CS[C@H]12)c1csc(N)n1)C(=O)O` [Ceftazidime pentahydrate] displayed a growth of 0.0473 ± 0.00053.

`O=C(OCC(O)CO)c1ccccc1Nc1ccnc2cc(Cl)ccc12` (stereo not given) [Glafenine hydrochloride] showed a growth of 0.374 ± 0.0054.

For `CCc1c(C)[nH]c2c1C(=O)C(CN1CCOCC1)CC2` (stereo not given) [Molindone hydrochloride], the growth stood at 0.472 ± 0.013.

`O=C(NCCN1CCOCC1)c1ccc(Cl)cc1` [Moclobemide] came in with a growth of 0.615 ± 0.038.

For `CC(=O)N(CC(C)C(=O)O)c1c(I)cc(I)c(N)c1I` (stereo not given) [Iocetamic acid], the growth is 0.509 ± 0.026.

Compound `CC(C)(C)C(=O)OCOC(=O)[C@@H]1N2C(=O)[C@@H](/N=C/N3CCCCCC3)[C@H]2SC1(C)C` [Pivmecillinam hydrochloride] gave a growth of 0.509 ± 0.096.

As to `CC(C)(C)NCC(O)COc1cccc2c1CCC(=O)N2` (stereo not given) [Carteolol hydrochloride], the growth is 0.649 ± 0.043.

Consider `CCn1nc(C(=O)O)c(=O)c2cc3c(cc21)OCO3` [Cinoxacin], for which the growth was 0.0852 ± 0.0034.

Consider `O=C(O)CN(CCN(CC(=O)O)CC(=O)O)CCN(CC(=O)O)CC(=O)O` [Pentetic acid], for which the growth came to 0.0804 ± 0.0038.

On to `COCC(=O)Nc1c(I)c(C(=O)NCC(O)CO)c(I)c(C(=O)N(C)CC(O)CO)c1I` (stereo not given) [Iopromide], for which the growth is 0.464 ± 0.037.

`OC[C@H]1O[C@@H](Oc2ccc(O)cc2)[C@H](O)[C@@H](O)[C@@H]1O` [Arbutin] registered a growth of 0.499 ± 0.077.

Regarding `CCN(CC)CC#CCOC(=O)C(O)(c1ccccc1)C1CCCCC1` (stereo not given) [Oxybutynin chloride], the growth amounted to 0.41 ± 0.043.

Consider `O=C1CN2Cc3c(ccc(Cl)c3Cl)N=C2N1` [Anagrelide], for which the growth was determined as 0.536 ± 0.019.

`O=C(NCC(O)CO)c1c(I)c(C(=O)NCC(O)CO)c(I)c(N(CCO)C(=O)CO)c1I` (stereo not given) [Ioversol] returned a growth of 0.452 ± 0.008.

The compound `CN(C)CCCC1(c2ccc(F)cc2)OCc2cc(C#N)ccc21` (stereo not given) [Citalopram Hydrobromide] registered a growth of 0.476 ± 0.068.

Compound `Cc1onc(-c2c(F)cccc2Cl)c1C(=O)N[C@@H]1C(=O)N2[C@@H]1SC(C)(C)[C@@H]2C(=O)O` [Flucloxacillin sodium] showed a growth of 0.496 ± 0.053.

As for `CNCCC=C1c2ccccc2CCc2ccccc21` [Nortriptyline hydrochloride], the growth is 0.46 ± 0.061.

The compound `OC(c1cc(C(F)(F)F)nc2c(C(F)(F)F)cccc12)C1CCCCN1` (stereo not given) [Mefloquine hydrochloride] gave a growth of 0.04863 ± 0.00045.

`CO/N=C(\C(=O)N[C@@H]1C(=O)N2C(C(=O)OC(C)OC(C)=O)=C(COC(N)=O)CS[C@H]12)c1ccco1` (stereo not given in full) [Cefuroxime axetil]: the growth was determined as 0.427 ± 0.051.

`CCC1(c2ccccc2)C(=O)NCNC1=O` [Primidone] came in with a growth of 0.567 ± 0.028.

The compound `CC(=O)OCC(=O)[C@@]1(O)[C@H](C)C[C@H]2[C@@H]3CCC4=CC(=O)C=C[C@]4(C)[C@@]3(F)[C@@H](O)C[C@@]21C` [Dexamethasone acetate] came in with a growth of 0.477 ± 0.033.

As to `OCCN1CCN(CCCN2c3ccccc3Sc3ccc(Cl)cc32)CC1` [Perphenazine], the growth was determined as 0.0523 ± 0.0019.
